From PubChem BioAssay AID1508600 (Functional Genomics Laboratory (NCATS/FGL), 2020) come the findings set out here.

About 3,700 (7%) of roughly 53,000 sequences were called active. The sample as a whole holds a higher share of actives than the screen did. Unmarked numbers belong to inactive results.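 How the source made its calls: active means gene knockdowns whose robust z-score for IL-1 alpha signal is at least 2 or at most -2, so actives lie on both sides; inactive means the rest.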

The nature of this experiment: Components of the Cytosolic LPS Sensing Pathway: Gene Identification via Genome-wide siRNA Screen.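 Further: robust z of the log signal after scaling to non-targeting control siRNA wells of the plate.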 Particulars: RAW264.7 macrophages, IL-1a HTRF, actives lie on both sides, screened at 100 nM (by protocol), cells primed 5 h with Pam3CSK4 first. An outline of the steps: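 Knockdown: 100 nM siRNA, 48h, RAW264.7. Stimulation: Pam3CSK4 5 h, then LipidA via TransIT-TKO 24 h. Output: supernatant IL-1a HTRF, negative-control-normalized, log robust z-score; viability by CellTiter-Glo.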
Consider GCCUUAGGAAAUUCUCAAUTT against Rbm12b2, for which the z-score is 0.334. For GGAUGAAAGUCCUGGACAGTT against Gli3, the z-score was 5.97 (active). For CCGUGAAAAAAUUAAACAGTT against Slk the value was 0.338; for “GCUCUCUAUAGGAUAAUGGTT against Vwa5b2”, -1.86. For GCAGGACAAGGACAACACUTT against Dyrk2 the value was -2.1 (active). For GGAAAAUUGGACCAAUUUCTT against Ric3 the value was -0.339; for GCUGAUAAAUCUGAACUACTT against Dhrs7, 1.15; for “GGAAAUUUGCCGGCCAAAUTT against Fam83a”, 0.557. On to GGGAACUGUUCCAUCUUGCTT against Olfr606, for which the z-score is 0.979.

For the sequence GGGAUUCUGUCUGCACUGUTT against Olfr1145, the z-score was -2.51 (active). For GCUGCGUCCUAUGAGUUUATT against Drg2 the value was 1.72; for GGCUUCCUACCUAAGGCUUTT against Bora, -0.924; for GGACAGCGACAAGAUUCCGTT against Sox4, -0.714. For AUAACCUAACUCACAACAATT against Olfr304 the value was -1.06; for CCCUAAUGAAUGGUCUCAUTT against Tmem74, -0.176; for GGAAGUGGAAAAAGUUUAGTT against Brip1, 0.442. For GGCACAGAUGUUUUGAGAATT against Surf4 the value was -0.954; for GCUCUUGGUCCGUCUUCAGTT against 6030452D12Rik, -1.76; for GGGCCAAGAAAACCUACACTT against Cyp11b2, 2.63 (active). Consider GGUCACCUCAAUAAACUCUTT against Myl7, for which the z-score was 0.228. For GCAUAACUCCCAUCCAUAGTT against Glra2 the value was -0.622; for GGUGGCUAUAACAGAGCCUTT against Rdh18-ps, 0.173.

GAUGAUCUUUUGGAUGAACTT against Spem2: the z-score is -0.51. For GGAUAUCACCUUCGAGAUATT against Ankrd7, the z-score was -0.0496. For GGCUACAUGAGCUGGAGAATT against Insr the value was 2.71 (active); for GGAGGAUUCCCUCUAUAUUTT against Slc33a1, 0.118; for GGCAACUUAGGAGUUAGACTT against Pgam5, 0.533. Consider UCUGACAUUGACUCUAGCCTT against Fbxw16, for which the z-score was -2.5 (active).

As for CCAGCCUUCAAUUGUGGUCTT against Scn1b, the z-score is 0.672. Consider GGGUAUUGGUUUUAGAGCATT against Emd, for which the z-score is 0.37.

For GGUCUCAUAGAGUGUUACUTT against Anapc7, the z-score was 4.38 (active). For GGGUUUCUGUUUGAUUCCATT against Gria1 the value was -0.747; for GGUACUUAUGUGGAUUGGATT against Rint1, -0.272. For GCUCAACGAAACAAUACCGTT against Il2rb the value was 0.737; for GCAUUGGAACCAUGUGCUGTT against Prss46, -1.59. GCGGCUUAGUCCAUCAGGATT against Aplf: the z-score is 0.819. For GGAGAUCCUGGAAGACUUCTT against Ocstamp the value was 2.18 (active); for GCUCUCACAGGAUAAGGCUTT against Cryga, -0.126. For GGAAAUCCAUGAGAAGGUGTT against Ctbp2 the value was 0.732; for GGCUCAAGGCUGAGUUUCATT against En2, 0.704; for GGCCAUACGCAAGCUCAAGTT against Rtl5, -2.96 (active). With GCGAGCUAUUCUUCCUUGUTT against Eif4a1, the z-score is -2.13 (active). For GGUUUUAGUAAACUUCCCATT against Fam76b the value was -0.692; for GGAGAUUAUUAACUUCACCTT against Hcn3, -0.895. For GGCCAUGAUUGUGUUUCAGTT against Tspan8 the value was 1.76. Take GCACUUUCCUAAUGGUCCUTT against Ifnab: the z-score is 0.104. For GGGUCCCUAAGCAUGUUCCTT against Slfn10-ps the value was 0.618.

In the case of GGAACCAGAUCUCAUGCCCTT against Endov, the z-score is -1.47. For GGCUCUAUGUUUAUAAUGATT against Olfm5 the value was -2.07 (active). With GGAGAUUGUUAUGCAAAAATT against Dnah5, the z-score was 0.178. For GGAGAAGAAGAACAGGACATT against Rnf186 the value was 2.35 (active). In the case of GAUCAUCGGCAUUUUGAACTT against Il4, the z-score was -0.527. For GGAGGUUUUUUUGUUUUGUTT against Serpinb13 the value was -0.614; for CCUAUUCUUAACACCCUUGTT against Tfr2, 0.891. Consider GCCUAUCAAUGUGUAUCUUTT against Tcf21, for which the z-score was -0.497.

For the sequence GGAAAAAGCACCAUUGUGATT against Gnao1, the z-score is -0.819.

For GGUCUGGUCAUCUCAGUUUTT against Tmem159, the z-score is 3.53 (active).

Turning to GGCGGAUUGAAUAAGAAGGTT against Pfn2, the z-score was -0.517. For GGAUCAUUUCUGGCAAGAGTT against Irf7 the value was -0.379; for CGGAAAGUCCGGUUUCGAATT against Grxcr1, 0.156.

Regarding GCCAGAAAUACCUGUCGGATT against Cdc37, the z-score was -0.229. Consider GGCUUUUCUAGUUCCUCAATT against Pdzd7, for which the z-score was -2.01 (active). For CCACACUUCCCUUAUUUAATT against Arpc5 the value was 1.35; for CGUGGAUGAUACCAAAAUGTT against Igsf21, -0.73; for GGCAGAACCCACUGAGAAATT against Pakap, -0.349.

Consider GCUUGGCCGUGAUUGUUGCTT against Fndc10, for which the z-score is 2.35 (active). For “CGGCCUGGGUCCCGUGGACTT against Hs3st6” the value was -1.18.

For GCCAAUAAAGUCGGUGAAATT against H2aj, the z-score was -0.244.
